# Assay results published in the supplement of paper PMC6555819.
# Experiments:
# Assay in all cases: PBM binding z-score (relative to random genomic background probes); higher = stronger binding; sequences stand for … in GC…GCGATTGACAGCGTAGAATGAAGG
# [1] = tested on: FXR:RXRa (NR concentration 270 nM, RXRa partner concentration 90 nM)
# Method in brief: (§1)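 Ligand-free nuclear receptor dimers were bound for 1 h to custom Agilent 4×180K protein-binding microarrays. Detection used antibodies against each partner (one per run). Binding z-scores rest on regression-normalized fluorescence, with random background probes as the reference.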
# [2] = tested on: LXRa:RXRa (NR concentration 270 nM, RXRa partner concentration 90 nM)
# Method in brief: as §1
# [3] = tested on: LXRa homodimer (NR concentration 270 nM)
# Method in brief: as §1
# [4] = tested on: LXRb:RXRa (NR concentration 270 nM, RXRa partner concentration 90 nM)
# Method in brief: as §1
# [5] = tested on: LXRb homodimer (NR concentration 270 nM)
# Method in brief: as §1
# [6] = tested on: PPARa:RXRa (NR concentration 270 nM, RXRa partner concentration 90 nM)
# Method in brief: as §1
# [7] = tested on: PPARg:RXRa (NR concentration 180 nM, RXRa partner concentration 90 nM)
# Method in brief: as §1
# [8] = tested on: PPARg:RXRa 270nM:90nM, anti-RXR (NR concentration 270 nM, RXRa partner concentration 90 nM)
# Method in brief: as §1
# [9] = tested on: PPARg:RXRa 30nM:10nM, anti-RXR (NR concentration 30 nM, RXRa partner concentration 10 nM)
# Method in brief: as §1
# [10] = tested on: PPARg:RXRa 90nM:30nM, anti-RXR (NR concentration 90 nM, RXRa partner concentration 30 nM)
# Method in brief: as §1
Sequence,PBM binding z-score [1],PBM binding z-score [2],PBM binding z-score [3],PBM binding z-score [4],PBM binding z-score [5],PBM binding z-score [6],PBM binding z-score [7],PBM binding z-score [8],PBM binding z-score [9],PBM binding z-score [10]
ATCGAAAGGTCGATGAGGTGAGTATACACCGTTT,3.46,2.76,-0.117,2.16,0.539,3.5,1.83,2.19,1.1,1.4
CCTGCTAGGTAAATGGTCAGCTAAAGCAGCTCGC,-0.299,-0.376,-0.748,-0.628,-0.539,-0.0599,0.476,1.64,0.189,1.31
ATATGTAGGTTAGCTGGGGTCATTAAGACTAGGC,4.6,5.39,2.55,4.58,1.38,5.13,5.69,4.89,2.49,4.2
CCTGCTAGGTCAATGCTCAGCTAAAGCAGCTCGC,2.82,1.9,-0.307,1.16,-0.142,2.54,1.2,1.88,-0.451,0.833
TCTTGTAGAACAATAGAGGTTAAGAAAGTGCGCT,0.656,2.99,0.526,1.58,-0.26,1.92,0.287,1.7,2.64,2.2
CCGACTGGGTCAAGGTTACCATAACGCACAGCCA,3.19,2.1,0.079,2.21,-0.717,4.15,6.25,5.71,3.15,5.32
CGTCCATGGTCAAAGGTCAGTGAAGAGATGACGG,3.85,3.63,0.607,3.29,0.097,4.92,7.27,7.01,5.64,7.4
ACTTGTTGGTCAGCTGAGGTCACACACAATTCGG,3.37,3.31,2.13,3.51,0.632,3.79,1.8,2.46,0.673,1.95
TCTTGTAGATCAATAGAGGTTAAGAGAGTGCGCT,1.02,3.23,0.39,1.56,-0.263,1.97,0.0918,1.53,2.37,2.22
AATACAGCGTCACTAGGCCAGAGTAGGTACGAAT,-0.287,-0.499,-0.588,-0.808,-0.279,0.0154,0.87,0.513,0.103,0.0712
CCGAGTAGGTTAGGGGGCATTCAGGCAACGGTGA,1.36,1.91,0.834,4.42,6.02,4.43,6.67,7.33,5.18,7.46
GCGACTGGGGCAAACCAGGTTACCATAAGGTTGG,0.393,0.174,-0.329,0.0865,-0.736,1.37,1.43,1.51,-0.386,0.602
TCGCCTAGGTCATTGGGCCAGTATAGTACGCATC,4.27,2.83,0.548,2.4,-0.239,3.61,3.1,3.57,2.21,2.73
CGTCCAAGGTCAAAGGTCTGTGAAGAGATGACGG,7.64,5.46,1.27,4.26,0.554,5.87,7.08,6.81,4.47,6.48
TCTTGTAGATCAAGTAGGTTAAGAAAGCCTGAGT,0.567,0.521,0.138,0.441,-0.306,1.17,-0.25,1.46,2.57,2.04
CTTCAAAGTTCAAGGTAACGTAACAGAAAGCAGC,5.99,5.87,3.59,3.5,1.19,4.48,2.86,3.83,1.15,2.43
CGTCCAAGGTCGAGGTCAGTGAAAGAGACTCGAA,4.56,3.15,0.186,2.74,-0.695,4.31,2.53,3.25,0.231,1.81
CTACCAAGGTGAAGAAGGTCGTTGATTACTATTC,0.613,0.547,0.132,1.33,-0.664,1.95,0.281,0.572,-0.116,0.36
CCCACTGGGCCATCAGGTCATTGATATCAACGTT,1.16,1.11,1.5,1.63,-0.17,2.74,2.87,3.57,1.18,2.86
AGTCGAAGTTCATCTAGGTAACGTAAGATATGCT,2.95,2.8,1.21,1.62,0.0848,2.8,1.9,2.32,0.883,1.66
TCTAGTTGGTCAAAGGTCACACAATCGAAATGCG,5.53,5.9,3.73,5.66,2.13,6.6,11.8,9.87,11.7,11.4
GCGGCTAGGTCAGGTTGGTCAGCTAACGGGTACG,1.14,0.573,-0.172,0.648,-0.613,1.33,0.166,0.609,-0.687,0.275

Sequence,PBM binding z-score [1],PBM binding z-score [2],PBM binding z-score [3],PBM binding z-score [4],PBM binding z-score [5],PBM binding z-score [6],PBM binding z-score [7],PBM binding z-score [8],PBM binding z-score [9],PBM binding z-score [10]
TCTAGTTGGTCAAAGGGCACACACTCGAAATGCG,1.38,1.56,0.344,1.48,0.0761,4.28,8.25,7.85,7.7,8.57
TAGCCTAGGTCATGGGGCCAGTATAGTACGCATC,4.54,3.52,0.182,2.77,0.0614,4.31,3.62,3.29,0.919,2.66
CGTCCAAGGTCAGAGAGGTCAGTGCATGCCGAGT,5.87,4.93,3.33,4.41,0.554,4.76,3.48,4.37,0.807,2.76
AGAATGAGGTTAAGATCTGGGAAACAGAATACAT,1.95,1.82,-0.135,1.51,-0.0689,3.64,2.13,2.39,0.969,1.84
TCGAGTAGGTTACCAATGGGGCATACAGCTTTCT,0.164,1.55,-0.441,1.04,-0.663,1.18,0.984,1.68,1.27,1.28
CGAACGAAGGCATGAGTTGATAGCAAATGCCGAT,-0.766,-0.753,-0.489,-0.751,-1.09,-0.568,0.575,-0.579,-0.739,-0.741
GATATTAGTTGAAAGGGCAACCGAATGATTCTCG,0.693,1.12,0.566,1.26,0.285,2.63,2.9,4.65,2.47,4.54
GCGACTGGGGCATCACCAGGTTACCATAACTTAA,-0.25,-0.178,-0.0644,0.637,-0.712,1.02,1.1,0.672,-0.379,0.216
ATCTCTAGGTAAAGATAGGTCAGTGAATGCAAAT,0.743,5.46,1,2.53,0.609,1.87,0.963,1.24,0.668,0.741
ATGTGTAGGTTAAGGGTCATTCAGGTTGGTTCGC,5.28,4.85,3.49,4.71,2.56,5.72,9.4,8.54,9.74,9.9
CTCGAAAGGTCGGCTGAGGTGAGTATACGGATAA,3.7,2.47,-0.364,1.86,-0.336,3.62,0.965,2.18,0.306,1.12
ATAGAAAGGTCGACGAGGTGAGTATACACCGTTT,4.55,2.95,0.22,2.52,0.294,4.18,2.91,2.81,1.55,2.17
GCTAACGGGTCAAAGGTTATAGCATGAATAGAAT,7.39,5.26,0.513,5.21,0.0725,6.84,10.4,8.58,9.26,9.13
ATCTCTAGGTACCAAGTTCAGTGAAAGAGAGGAC,0.701,0.609,0.346,0.651,0.845,0.892,0.678,1.23,0.604,1.03
TCTCGGAGGACAAGAAGGTCAGAGCTTTCCAGAG,1.04,1.14,0.138,0.982,-0.842,1.9,0.179,1.35,2.52,1.71
CCTGCTAGCTCAATGGTCAGCTAAAGCAGCTCGC,-0.674,-0.624,-0.571,-0.457,-0.691,-0.408,-0.805,-0.234,-0.854,-0.539
ATCGAAAGGTCGACGAGGTGAGTTTACACCGTTT,4.66,3.45,0.17,2.95,0.407,4.71,2.73,3.1,0.726,2.05
ATAGACAGGTGATGAAGGTAACTCAGGCTATCAT,-0.202,-0.185,-0.277,-0.324,0.162,-0.103,0.6,0.152,0.156,-0.14
CCGACTGGGGCAAGGTTACTATAACGCACAGCCA,0.258,1.52,-0.118,0.79,-0.963,1.59,3.02,2.98,1.03,2.21
TCTTGTAGATCAACAGGAGGTTACGAAAGATCGA,0.309,1.28,0.0638,0.991,-0.0897,1.55,0.26,1.65,2.53,1.91
ACTATTAGTTGATTTAGGGCAACCGATACGACGC,0.352,0.0302,0.44,0.0865,1.19,0.816,0.99,0.588,0.446,0.717
CCGAGTAGGTTATGGGGCATTCAGGCAACGGTGA,0.255,0.351,-0.0528,0.508,-0.322,2.11,3.48,4.31,2.03,3.91
